# Screening results from PubChem BioAssay.
# GPR151 activ – activators of human GPR151, primary screen, cell-based, PathHunter beta-arrestin, luminescence. PathHunter beta-arrestin GPR151 cells. 650,000 tested, 1% active. AID 1508602, 2020. activation, % at 11.2 µM; in the data active means activation above about 4.9%;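 further: 0% = median of compound wells and 100% = cells with positive control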
# FBW7 act – FBW7 E3 ligase activators, primary screen, biochemical, AlphaScreen, human. 650,000 tested, 0.13% active. AID 1259310, 2017. normalized activity (activation), % at 26.1 µM. AlphaScreen FBW7–phospho-cyclin E peptide binding, activator screen; in the data active means normalized activity above about 1.9%;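 further: purified mutant Fbw7 with reduced substrate affinity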
# TEAD-YAP inh – TEAD-YAP interaction inhibition, primary screen, TEAD-YAP interaction inhibitor project, luminescence, HEK-TIYL cells; inhibition, % at 9.12 µM; TEAD-Gal4/YAP UAS-luciferase luminescence; AID 1259422, 2018; 640,000 tested, 1.4% active; in the data active means inhibition above about 32%;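 further: 0% = median of test compound wells and 100% = reference inhibitor wells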
# MITF primary – MITF inhibitors, primary screen, biochemical, AlphaScreen, human | Microphthalmia-associated transcription factor (Homo sapiens), O75030 | AlphaScreen MITF homodimerization, bead proximity signal | inhibition, % at 2.6 µM | 650,000 tested, 0.91% active; in the data active means inhibition above about 50%;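 further: 0% = vehicle wells with protein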
# GPR151 confirm – GPR151 activators, triplicate retest, confirmation, cell-based, PathHunter beta-arrestin, luminescence. activation, % at 11.2 µM. GPR151 PathHunter beta-arrestin cells, 90 min; % of EA-reagent control over plate median. shares compounds with GPR151 activ. 6,700 tested, under 10 active;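 active means mean percent activation across replicates above the confirmation screen cutoff of 4.91%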
# GPR119 counter – GPR119 activators in beta-arrestin cells, counter-screen for GPR151 activator project, cell-based, PathHunter beta-arrestin, luminescence, triplicate. 6,700 tested, 0.3% active. 90 min; 0 = compound-well median, 100 = enzyme-acceptor control. shares compounds with GPR151 activ. AID 1508611, 2020. activation, % at 11.2 µM;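 active means mean percent activation in the counterscreen above 29.09%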;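 further: counterscreen on off-target GPR119 to flag nonselective hits from the GPR151 activator screen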
# Target sequence (Q8TDV5 whole entry, looked up): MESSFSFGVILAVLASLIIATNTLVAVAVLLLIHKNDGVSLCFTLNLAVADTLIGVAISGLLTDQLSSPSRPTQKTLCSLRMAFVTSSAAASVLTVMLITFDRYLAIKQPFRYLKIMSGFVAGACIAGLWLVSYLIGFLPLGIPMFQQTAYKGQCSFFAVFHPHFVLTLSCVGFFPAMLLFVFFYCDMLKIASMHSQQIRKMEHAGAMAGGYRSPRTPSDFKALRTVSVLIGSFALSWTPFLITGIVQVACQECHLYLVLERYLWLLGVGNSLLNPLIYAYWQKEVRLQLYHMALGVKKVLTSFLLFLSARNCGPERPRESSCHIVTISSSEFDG
# * marks the source's active call; other numbers are inactive results; nt = no result shown; ! = not confirmed by another sample. Compounds with a hit are over-represented: about 3.5% of the library has one in this group of screens.
SMILES,GPR151 activ,FBW7 act,TEAD-YAP inh,MITF primary,GPR151 confirm,GPR119 counter
Cc1ccc(N/C=C/C(=O)c2ccc(F)cc2)cc1,1,0,-41,11,nt,nt
Cc1cc(Nc2ccc(Oc3ccccc3)cc2)nc(NCCCN2CCCC2=O)n1,6.8*,0,15,5,-1,3
CCc1cccc(C)c1NC(=S)NN,6.2*,0,7,16,-1,-10
COc1ccc(CCNc2nc(Nc3ccc(-n4ccnc4)cc3)nc3c2ncn3C2CCCCC2)cc1,6.1*,0,13,16,0,2
COc1ccc(Cl)cc1S(=O)(=O)N1CCCC(C(=O)NCC(N)=O)C1 (stereo not given),7.4*,0,-6,-2,1,6
O=C(O)c1cccc(NCc2cccc3ccccc23)c1,11*,0,-19,10,0,3
CCCCOC(=O)c1ccc(N2C(=O)C3C4CCC(C4)C3C2=O)cc1 (stereo not given),0,0,-3,-3,nt,nt
Cc1ccc(CNC(=O)CCC2CCCN(Cc3ccc4nsnc4c3)C2)o1 (stereo not given),-1,0,7,-6,nt,nt
CCCNc1nccc(-c2c(-c3ccc(F)cc3)nc3n2[C@H](CO)[C@H](C)C3)n1,0,0,17,2,nt,nt
CCC(=O)N1c2ccccc2NC2=C(C(=O)CC(C)(C)C2)C1c1ccc(Cl)cc1 (stereo not given),5.1*,0,10,0,0,-17
CCC(CC)NC(=O)CSc1nnc(NC2CCCCC2)s1,0,0,-7,6,nt,nt
CCOC(=O)N1CCC(Nc2nncc(-c3ccc(OC)cc3)n2)CC1,10*,0,11,-3,0,1
CCCCNC(=O)/C(=C/c1ccco1)NC(=O)c1ccccc1I,9.2*,0,10,6,0,-9
CC(C)N(C(=O)C(F)(F)F)C(C(=O)NC1CCCCC1)c1ccncc1 (stereo not given),5.8*,0,0,-4,1,5
Fc1cccc(/C=N/Nc2ncnc3nc[nH]c23)c1,-7,0,9,9,nt,nt
CCOC(=O)C1=C(C)N=c2s/c(=C\c3ccc(C)cc3)c(=O)n2C1c1ccccc1OC (stereo not given),8.6*,0,6,-11,-1,-14
COc1ccccc1NS(=O)(=O)c1ccc2nc(CCl)[nH]c2c1,7.0*,0,3,-10,0,-3
COC(=O)c1cc(NC(=O)c2ccc(N3CC4CC(C3)c3cccc(=O)n3C4)c(NC(=O)Nc3ccccc3)c2)cc(C(=O)OC)c1 (stereo not given),6.7*,0,-12,-2,1,8
COc1ccc(-c2ccc(/C=N/N3C(=O)C4C5C=CC(C6CC56)C4C3=O)o2)c([N+](=O)[O-])c1 (stereo not given),5.0*,0,8,10,3,0
O=C(Cc1cn(-c2ccc(Cl)nn2)c2ccccc12)NCCN1CCOCC1,7.8*,0,3,-4,4,-3
CN1CCN(C(=O)c2ccc(-c3nc4ccc(C(=O)NCc5ccccc5)cc4s3)cc2)CC1,1,0,1,-1,nt,nt
Cc1ccc(C2=NN(C(N)=S)C(O)(C(F)(F)F)C2)cc1 (stereo not given),0,0,-4,-8,nt,nt
CN(C)CCN1C(=O)C(CC(=O)Nc2cccc([N+](=O)[O-])c2)SC1=Nc1ccccc1 (stereo not given),5.2*,0,-13,6,1,17
C#CCn1c(=NC(=O)CN2C(=O)CCC2=O)sc2c(C)cc(C)cc21,7.2*,0,-3,3,0,0
COc1ccc(Br)cc1/C=N/NC(=O)CSc1ccccn1,7.0*,1,1,10,0,-13
SMILES,GPR151 activ,FBW7 act,TEAD-YAP inh,MITF primary,GPR151 confirm,GPR119 counter
NC(=O)NC(=O)COc1ccc(F)cc1Br,8.2*,0,-23,3,0,0
Cc1ccccc1NC(=O)C(=O)NCC(c1ccc2c(c1)OCO2)N1CCN(C)CC1 (stereo not given),5.7*,0,-10,1,0,-5
CCCCc1ccc(NC(=O)CS)cc1,2,0,8,2,nt,nt
O=[N+]([O-])c1ccccc1/C=C/CN1CCN(CCOCCO)CC1,5.4*,0,5,49,0,5
Cc1cccc(NC2SC(=O)N(c3ccc(F)cc3)C2=O)c1 (stereo not given),5.6*,0,-27,16,0,-12
COc1ccc(-n2nc(C(=O)NCC(=O)Nc3ccc(OC)c(OC)c3)c3ccccc3c2=O)cc1Cl,6.3*,0,31,13,0,3
OCCNc1nc(Nc2ccc(C(F)(F)F)cc2)nc2c1ncn2-c1ccsc1,1,0,15,-18,nt,nt
Nc1cc[n+](CC(=O)c2ccccc2)cc1,7.1*,0,-12,-13,0,-6
Cc1cccc(N2CCN(C(=O)c3ccccc3)CC2)c1C,1,0,14,24,nt,nt
CNC(=O)CCC(=O)N1CCOc2ccc(Cl)cc21,7.2*,1,2,4,1,-5
O=C(Nc1ccc2c(c1)C(=O)NCCO2)c1ccc(Cl)cc1,0,0,-77,-16,nt,nt
O=C1CCCC(=O)N1CCS(=O)(=O)N1CCN(C2CCCCC2)CC1,0,0,7,10,nt,nt
O=C(NCCCNCCCNC(=O)/C(=N/O)c1ccccc1)/C(=N/O)c1ccccc1,5.4*,0,-6,10,0,4
CC(C)Cn1c(SCC(=O)Nc2ccc(C(N)=O)cc2)nc2ccccc2c1=O,1,0,-11,-10,nt,nt
COCCNCCCCOc1ccc(C)cc1[N+](=O)[O-],-1,0,-3,17,nt,nt
C=CCNC(=O)C(=O)NCC1OCCCN1S(=O)(=O)c1ccc(F)cc1C (stereo not given),7.3*,0,-3,0,0,-6
S=C(Nc1ccc2c(c1)OCO2)Nc1cnccn1,5.6*,0,-25,9,1,0
N#Cc1ccc(CO/N=C/c2ccccc2OC(F)F)cc1,0,1,2,10,nt,nt
CN(CCc1ccccc1)C1CCCN(C(=O)NCc2ccccc2)C1 (stereo not given),0,0,8,-4,nt,nt
CN(C)c1ccc(/C=C(\C#N)c2nn(-c3ccccc3)c(N)c2C#N)cc1[N+](=O)[O-],2,0,-4,8,nt,nt
